Records with an inconclusive call do not appear. Calls of active or inactive are those of the source. The call rests on the fitted dose curve; in most records, active means well fitted cell-killing curve with a large enough effect in the repeat runs; inconclusive means weak or mixed curves; inactive means flat fitted curve, though single readings scatter.

This assay is described as follows: qHTS RealTime-Glo MT Cell Viability Assay in HepG2 cells - 8 hour (AID 1224873). Further: nearly all actives have a fitted effect of over 55% in size. The following applies: RealTime-Glo luminescence; series mostly up to 76.8 µM. From the text:
National Center for Advancing Translational Sciences [NCATS]
NIH Chemical Genomics Center [NCGC]
U.S. Environmental Protection Agency [EPA]
National Institutes of Environmental Health Sciences [NIEHS]
National Toxicology Program [NTP]
U.S. Food and Drug Administration [FDA]
Measure of cell viability is critical in the cell-base assay. Analysis of cell viability is necessary for the characterization of cell responses to cytotoxic drugs and environmental stress. A RealTime-Glo MT Cell Viability Assay to monitor cell viability in real time of continues cell culture during 40 hours of compound treatment was used to screen Tox21 10K library compounds in HepG2 cells. The RealTime-Glo MT Cell Viability Assay is a nonlytic, homogeneous, bioluminescent method to measure cell viability in real time using a simple, plate-based method. The assay involves adding NanoLuc luciferase and a cell-permeant prosubstrate to cells in culture. Viable cells reduce the proprietary prosubstrate to generate a substrate for NanoLuc luciferase. This substrate diffuses from cells into the surrounding culture medium, where it is rapidly used by the NanoLuc Enzyme to produce a luminescent signal. The signal correlates with the number of viable cells, making the assay well suited for cytotoxicity studies.
Tox21 Assay Protocol Summary:
The mixture of HepG2 cell suspension and reagents were dispensed at 600cells/6 ul/well in 1536-well tissue culture treated black solid bottom plates using a Multidrop dispenser. After the assay plates were incubated at a 37 C/5% CO2 incubator for 5 hours, 23 nL of compounds dissolved in DMSO, positive and negative controls was transferred to the assay plate by a pintool work station. The plates were incubated at 37 C for 40 hours. The luminescence intensity were measured at 0h, 8h, 16h, 24h, 32h and 40h time points using ViewLux plate reader during compound treatment.
Background: Quantitative high-throughput screening tests each substance at several concentrations.
As to `OCc1c2ccccc2cc2ccccc12`, the result was inactive.

For `CC1=C(CC(=O)O)c2cc(F)ccc2/C1=C\c1ccc(S(C)(=O)=O)cc1`, the compound was classed as inactive.

For the compound `Cc1cc(S(=O)(=O)O)c(N)cc1Cl`, the compound was called inactive.

Regarding `CCCCCCOc1ccc(N)cc1`, the result was inactive.

For `CCCCCCCCCC#N`, the result was inactive.

`CCOC(=O)c1cc(=O)c2c(OCC(COc3cccc4oc(C(=O)OCC)cc(=O)c34)OC(=O)[C@@H](N)CCCCN)cccc2o1`: the compound was classed as inactive.

Turning to `O=c1[nH]c(=O)n([C@H]2C[C@H](O)[C@@H](CO)O2)cc1C(F)(F)F`, the call was inactive.

As for `CC1(C)C(=O)N(Cl)C(=O)N1Br`, the compound was classed as inactive.

As to `Cc1ccc(C)c(N)c1`, the call was inactive.

Take `CC(C)CC(=O)OCc1ccccc1`: the result was inactive.

For the compound `CN(CC1(C)CCCO1)S(=O)(=O)c1ccc(Cl)c(S(N)(=O)=O)c1` (stereo not given), the call was inactive.

For `CC(C)C(=O)OCC(C)(C)C(O)C(C)C` (stereo not given), the result was inactive.

With `Clc1cccc(-c2cc(Cl)cc(Cl)c2)c1`, the compound was called inactive.

For the compound `NC/C=C/C(=O)O`, the compound was called inactive.

Turning to `C1CCOC1`, the outcome was inactive.

On to `CC(C)C1=CC2=CC[C@@H]3[C@](C)(CCC[C@@]3(C)C(=O)O)[C@H]2CC1`, for which the result was inactive.

Turning to `CN(CCCN1c2ccccc2CCc2ccccc21)CC(=O)c1ccc(Cl)cc1`, the compound was classed as inactive.

For the compound `CC1CN(c2ccccc2)NC1=O` (stereo not given), the compound was classed as inactive.

`CN1CCN(c2c(F)cc3c(=O)c(C(=O)O)cn(CCF)c3c2F)CC1`: the call was inactive.

With `CC(C)(C)c1cccc(O)c1`, the compound was classed as inactive.

Consider `Cc1nnc(SCC2=C(C(=O)O)N3C(=O)[C@@H](NC(=O)Cn4cnnn4)[C@H]3SC2)s1`, for which the compound was classed as inactive.

Consider `Cc1ccc([N+](=O)[O-])c(N)c1`, for which the compound was called inactive.

For `O=C(O)[C@@H]1CSCN1`, the result was inactive.

As for `CCN(CCCc1ccccc1)CCCc1ccccc1`, the result was inactive.

Take `NC(=O)NS(=O)(=O)c1ccc(Cl)cc1`: the call was inactive.

Turning to `O=CCCc1ccccc1`, the result was inactive.

Take `FC(F)(F)C(Cl)(Cl)Cl`: the call was inactive.

`NC1=NCC2c3ccccc3Cc3ccccc3N12` (stereo not given): the outcome was inactive.

Turning to `O=S(=O)(O)C(F)(F)F`, the call was inactive.

Consider `C/C(=N\O)[C@@H](C)NCC(C)(C)CN[C@H](C)/C(C)=N/O`, for which the outcome was inactive.

With `Cc1cc2c(s1)Nc1ccccc1N=C2N1CCN(C)CC1`, the outcome was inactive.

Take `NC(=O)Cc1cccc(C(=O)c2ccccc2)c1N`: the call was inactive.

Consider `CC(C)=CCC[C@](C)(O)[C@@H]1CC=C(C)CC1`, for which the outcome was inactive.

For `CC1(O)CSC(C)(O)CS1` (stereo not given), the compound was called inactive.

Regarding `C=CC(C)(O)CC/C=C(\C)CCC=C(C)C` (stereo not given), the call was inactive.

Consider `O=C1CCCCCCCCCCC(=O)OCCO1`, for which the compound was classed as inactive.

Consider `OC[C@H]1O[C@@H](O[C@H]2[C@H](O)[C@@H](O)[C@H](O)O[C@@H]2CO)[C@H](O)[C@@H](O)[C@H]1O`, for which the compound was classed as inactive.

For the compound `Cc1ncc(CO)c(CN)c1O`, the result was inactive.

Regarding `CC1=NN(c2cc(Cl)c(S(=O)(=O)O)cc2Cl)C(=O)C1N=Nc1ccc(S(=O)(=O)O)cc1` (stereo not given), the outcome was inactive.

As to `OCc1ccccc1O`, the compound was called inactive.

(Values after PubChem BioAssay (Tox21).)
